Compound activity deposited in PubChem BioAssay by several laboratories.
Shown are actives, neighbours in structure and some others; about 4.7% of the full set was active somewhere.
SDO1 yeast rescue = restores growth of sdo1-depleted yeast | S. cerevisiae sdo1-depleted JHY4D growth rescue, OD600 30 h; active compounds read high; pdr5 snq2 efflux-pump mutant strain | hit rate 0.21% among 140,000 | z-score at 10 µM;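 active means z-score above 3 at both the 24 hr and the 30 hr optical density reads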
Plk1 PBD FP = inhibitors of human Plk1 polo box domain binding | P53350 | Plk1 PBD phosphopeptide binding, fluorescence polarization | inhibition, %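 (tested at about 20 µM)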 | hit rate 0.13% among 97,000 | AID 693; in the data active means inhibition above about 34%, passing the limit was not always enough
Cav32 inh = blocks human Cav3.2 T-type calcium channel. hit rate 4% among 100,000. O95180. Cav3.2-expressing cells, Fluo-4 calcium fluorescence FDSS; active compounds read low. B-score at 10 µM. AID 449739;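 active means single-dose well whose peak fluorescence ratio is a statistical outlier from its plate by either plate-standardised score or position-corrected B-score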
PLK1 inh = PLK1 (human) kinase inhibition; recombinant PLK1 kinase, TR-FRET peptide phosphorylation; inhibition, % at 10 µM; hit rate 0.53% among 97,000; P53350; AID 619;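 active means inhibition of 50% or more in the single-concentration screen; inactive means inhibition below 50%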
Pyk2 oligo antag = blocks oligomerization of human Pyk2 in cells; Q293 cells, Pyk2 FERM NanoBiT luminescence; active compounds read low; z-score (the deposit names both 25 µM and 10 µM); hit rate 0.83% among 99,000; AID 1347419;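 active means Z-score of -3 or lower, scaled per plate to the spread of control and sample wells; inactive means z-score above -3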;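 further: negative z-score means lost luminescence so less FERM oligomerization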
hDAT+cocaine = human DAT dopamine uptake with cocaine, either direction. LLC-PK1 hDAT cells, [14C]-dopamine uptake with cocaine IC80; actives deviate in either direction. hit rate 1.3% among 110,000. B-score at 10 µM;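 active means Z score or B-score, a plate-position-corrected score, falls beyond the plate's 99.7% confidence bounds, in either direction; inactive means both scores lie inside the 99.7% bounds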
Large screens that a line does not name were inactive.

Cc1ccc(SCC(=O)NC(=O)NCc2ccco2)cc1C	Cav32 inh -6.61 (no result: Pyk2 oligo antag)
COc1cccc(NC(=O)C(OC(=O)/C=C/c2ccc3c(c2)OCO3)c2ccccc2)c1 (stereo not given)	Cav32 inh -5.1
COCCOC(=O)c1c(C)nc(SCC(=O)Nc2cccc3ccccc23)c(C#N)c1-c1ccco1	hDAT+cocaine -8.19
COc1ccccc1N1CCN(CC(O)COc2cccc3ccccc23)CC1 (stereo not given)	Cav32 inh -4.5 (no result: Plk1 PBD FP, PLK1 inh, Pyk2 oligo antag)
CCOC(=O)C1=C(c2cccc(F)c2)NC(=S)NC1C (stereo not given)	none
CC(C)Oc1cccc(-c2cc(C(=O)NC(=S)N(C)c3ccccc3C(=O)O)c3ccccc3n2)c1	none (no result: Plk1 PBD FP, Cav32 inh, PLK1 inh, Pyk2 oligo antag, hDAT+cocaine)
CS(=O)(=O)NCCSCc1c(Cl)cccc1Cl	none
CCC(=O)Nc1ccc2c(c1)ncn2-c1ccc(OC)cc1	hDAT+cocaine 2.9
O=C(NCCNS(=O)(=O)c1ccccc1Cl)c1cc(OCC(F)(F)F)ccc1OCC(F)(F)F	none
O=C(/C=C(\O)c1ccc(Cl)cc1)C(=O)NNC(=O)C(O)(c1ccccc1)c1ccccc1	Cav32 inh -8.63
Cc1ccc(C2=NC3(CCCC3)N=C2SCC(=O)Nc2ccc3c(c2)OCCO3)cc1	none (no result: Plk1 PBD FP, Cav32 inh, PLK1 inh, Pyk2 oligo antag, hDAT+cocaine)
COc1nc(OC)nc(N2CCC(C(=O)NCc3ccco3)CC2)n1	none (no result: Plk1 PBD FP, PLK1 inh)
CCOc1ccc(/C=N/n2c(SC)nnc(C(C)(C)C)c2=O)cc1	none
CCOC(=O)Cn1c(=NC(=O)CSC(C)=O)sc2cc(OC)ccc21	Cav32 inh -10.1
O=C(c1cc2sccc2n1Cc1ccccc1)N1CCN(c2nc3ccccc3s2)CC1	Cav32 inh -7.1
Cn1c(-c2ccccc2)c[n+]2c1-c1ccccc1C2	none (no result: Plk1 PBD FP, Cav32 inh, PLK1 inh, Pyk2 oligo antag, hDAT+cocaine)
CCCCN(CCCC)C(=O)/C=C/c1cccc([N+](=O)[O-])c1	Cav32 inh -5.98
COCCn1nnnc1C(c1ccc(OC)cc1)N1CCN(c2ccccc2F)CC1 (stereo not given)	Pyk2 oligo antag -3.5
Fc1ccc(NC(=S)NCc2cccs2)cc1	none (no result: Plk1 PBD FP, Cav32 inh, PLK1 inh, Pyk2 oligo antag, hDAT+cocaine)
O=C(NCc1cn(-c2ccccc2)nc1-c1ccc(F)cc1)c1cccc([N+](=O)[O-])c1	none (no result: Plk1 PBD FP, Cav32 inh, PLK1 inh, Pyk2 oligo antag, hDAT+cocaine)
Brc1ccc2ncc(Br)cc2c1	none (no result: Plk1 PBD FP, Cav32 inh, PLK1 inh, Pyk2 oligo antag, hDAT+cocaine)
CN1CC(c2ccccc2)C2(SC(=S)N(Cc3ccco3)C2=O)C12C(=O)Nc1ccccc12 (stereo not given)	Cav32 inh -4.71
CCc1ccccc1N1CC23C=CC(O2)C(C(=O)OC)C3C1=O (stereo not given)	PLK1 inh 57 (no result: Pyk2 oligo antag)
CN1/C(=C\C(=O)c2ccccc2Cl)c2ccccc2CC1(C)C	none (no result: Plk1 PBD FP, Cav32 inh, PLK1 inh, Pyk2 oligo antag, hDAT+cocaine)
Cc1ccc2oc(-c3ccccc3)nc2c1	none
COC(=O)c1ccc(NC(=O)C(=O)N2CCN(C(=S)NCCc3ccccc3)CC2)cc1	none (no result: Plk1 PBD FP, Cav32 inh, PLK1 inh, Pyk2 oligo antag, hDAT+cocaine)
Cc1ccc(C(=O)NCCn2cc(SCC(=O)Nc3cc(C)on3)c3ccccc32)cc1	Cav32 inh -4, PLK1 inh 62 (no result: Pyk2 oligo antag)
CSC1=C(C#N)C(c2ccc(Cl)cc2)C2=C(CC(C)(C)CC2=O)N1 (stereo not given)	Pyk2 oligo antag -3.1 (no result: Plk1 PBD FP, PLK1 inh)
c1ccc(C(c2nnnn2Cc2ccco2)N2CCN(c3nc4ccccc4s3)CC2)cc1 (stereo not given)	Cav32 inh -3.4
CCc1ccc(-c2cc(C(=O)N3N=C(C(F)F)CC3(O)C(F)F)c3ccccc3n2)cc1 (stereo not given)	none
O=C(Nc1ccc(Cl)cc1)C1=Cc2cc(Cl)ccc2OC1	none
O=C1CN(C(=O)c2cc([N+](=O)[O-])ccc2Cl)C(c2ccc(F)cc2)c2cc(F)ccc2N1 (stereo not given)	none (no result: Plk1 PBD FP, Cav32 inh, PLK1 inh, Pyk2 oligo antag, hDAT+cocaine)
O=S(=O)(NCCSCc1c(Cl)cccc1Cl)c1ccc2c(c1)OCCO2	Pyk2 oligo antag -4.34
Cc1cccc2sc(NC(=O)c3ccc(NS(=O)(=O)c4cccs4)cc3)nc12	none (no result: Plk1 PBD FP, Cav32 inh, PLK1 inh, Pyk2 oligo antag, hDAT+cocaine)
O=C(Cc1ccccc1)NCC(=O)OCC(=O)c1ccc(Cl)c([N+](=O)[O-])c1	none (no result: Plk1 PBD FP, Cav32 inh, PLK1 inh, Pyk2 oligo antag, hDAT+cocaine)
O=C(O)C(=O)/C(=C\c1cccc2ccccc12)c1ccc2ccccc2n1	Cav32 inh -5.49
CCC(=O)N[C@@H]1CC(C(C)(C)NC(=O)CC)CC=C1C (stereo not given in full)	hDAT+cocaine -9.9
CCC(C)(NC(=O)c1cccc(N2C(=O)CSC2c2ccccc2)c1)C(=O)Nc1ccccc1C (stereo not given)	Cav32 inh -5.1
CCCCn1nnc(NC(=O)c2ccc(-c3cccc(Cl)c3)o2)n1	Cav32 inh -4.9
CCCOc1ccc([N+](=O)[O-])cc1C1NC(=S)NC(c2ccccc2)=C1C(=O)OCC (stereo not given)	Pyk2 oligo antag -4.1
